Source: PubChem BioAssay
Most compounds without a hit are left out; they make up all but 4% or so of the library.
TROY NFkB inh: inhibitors of TROY-driven NF-kB signaling, primary screen, Q293 LMP1-TROYcd cells, NF-kB luciferase, uHTS | Q293 LMP1-TROYcd NF-kB luciferase reporter, 4 h | inhibition, % at 10 µM | 0.98% of 360,000 active;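 active = compounds whose plate-normalised and pattern-corrected inhibition of the luciferase reporter signal at the single screening dose is 50% or more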
HIF-2a inh: HIF-2a reporter inhibitors, primary screen, luminescence, 786-0 RCC cells. 786-0 RCC cells HIF-2a reporter, luciferase luminescence, overnight. inhibition, % at 18.8 µM. 0.72% of 360,000 active. AID 624352, 2012;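 active = inhibition of the luminescence signal of 40% or more relative to plate controls, in a single-dose primary screen at 18.75 µM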
Peg3 promoter: Peg3 promoter-driven luciferase inhibitors, primary screen, cell-based, HeLa, luciferase luminescence. AID 588405, 2011. inhibition, % at 20 µM. HeLa PEG-Prom luciferase reporter, overnight. 1.7% of 360,000 active;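 active = inhibition of at least 50% at 20 µM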
MITF TRPM1 inh: inhibitors of MITF-dependent TRPM1 promoter reporter, primary screen, cell-based, SK-MEL-5, single point, luciferase. inhibition, % at 12.5 µM. SK-MEL-5 TRPM1 promoter luciferase, 24 h. AID 488899, 2010. 0.83% of 330,000 active;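 active = mean inhibition across replicates of 60% or more, whatever share of single replicates reaches that level; inconclusive = some that reach 60%, reason not given; inactive = mean inhibition across replicates below 60%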
LMP1 NFkB inh: EBV LMP1-driven NF-kappaB luciferase reporter inhibitors, primary screen, cell-based, luminescence, single point | LMP1-induced NF-kappaB luciferase reporter cells | inhibition, % at 12.5 µM | 0.69% of 350,000 active; in the data active = inhibition above about 41%; inconclusive = no clear call, values can overlap the other calls;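 also: 0% = neutral control wells and 100% = reference inhibitor control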
TWEAK Fn14 block: inhibitors of TWEAK-Fn14 signaling, primary screen, luciferase reporter cells, uHTS. TWEAK-stimulated Fn14 reporter cells, luciferase luminescence, 8 h. inhibition, % at 10 µM. 2% of 360,000 active; in the data active = inhibition above about 50%
Mdm2-MdmX confirm: retested Mdm2-MdmX interaction blockers, confirmation, cell-based, luminescence, single concentration, set 2; shares compounds with HIF-2a inh; SaOS-2 split-luciferase Mdm2/MdmX complementation; inhibition, % at 8 µM; 99% of 740 active; AID 504601, 2011;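 active = mean inhibition of the luminescence signal across two replicates at or above 26 percent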
Target sequence (O15151 whole entry, looked up): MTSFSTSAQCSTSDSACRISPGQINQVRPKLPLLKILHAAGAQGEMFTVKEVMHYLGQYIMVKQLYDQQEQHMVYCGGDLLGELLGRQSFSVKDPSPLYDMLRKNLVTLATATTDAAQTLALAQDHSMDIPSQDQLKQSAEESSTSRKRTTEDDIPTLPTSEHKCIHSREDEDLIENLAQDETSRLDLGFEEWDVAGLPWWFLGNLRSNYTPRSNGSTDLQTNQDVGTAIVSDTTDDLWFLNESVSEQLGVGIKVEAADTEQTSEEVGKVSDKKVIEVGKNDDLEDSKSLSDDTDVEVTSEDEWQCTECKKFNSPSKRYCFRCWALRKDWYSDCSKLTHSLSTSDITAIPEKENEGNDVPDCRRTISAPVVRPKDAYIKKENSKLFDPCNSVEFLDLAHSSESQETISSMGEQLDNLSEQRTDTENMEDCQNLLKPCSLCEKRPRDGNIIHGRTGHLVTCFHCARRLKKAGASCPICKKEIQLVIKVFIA
Target sequence (Q00987 whole entry, looked up): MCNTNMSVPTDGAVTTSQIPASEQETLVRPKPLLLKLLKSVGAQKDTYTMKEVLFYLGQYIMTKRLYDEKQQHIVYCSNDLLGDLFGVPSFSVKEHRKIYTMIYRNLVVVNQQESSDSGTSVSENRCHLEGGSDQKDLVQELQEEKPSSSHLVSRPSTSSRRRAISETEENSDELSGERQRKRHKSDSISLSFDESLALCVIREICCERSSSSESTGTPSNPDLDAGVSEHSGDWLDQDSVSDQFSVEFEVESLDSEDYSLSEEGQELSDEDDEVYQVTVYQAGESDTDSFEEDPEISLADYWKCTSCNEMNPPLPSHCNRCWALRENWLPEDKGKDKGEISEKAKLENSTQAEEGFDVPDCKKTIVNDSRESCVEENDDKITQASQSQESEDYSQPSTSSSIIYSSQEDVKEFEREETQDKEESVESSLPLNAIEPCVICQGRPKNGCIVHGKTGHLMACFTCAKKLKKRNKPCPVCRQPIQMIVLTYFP
HIF-2a inh conf: HIF-2a reporter inhibitor retest, confirmation, luminescence, 786-0 RCC cells; shares compounds with HIF-2a inh; HIF-2a luciferase reporter luminescence, overnight; inhibition, % at 18.8 µM; 56% of 1,800 active; AID 651580, 2012;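 active = mean inhibition across four replicates of at least 40 percent at the single tested concentration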
HIF-1a cs: HIF-1a luciferase reporter signal reduction – MiaPaCa-2 cells, single concentration, counter-screen for HIF-2a inhibitor project, confirmation; shares compounds with HIF-2a inh; MiaPaCa-2 HIF-1a luciferase reporter, desferoxamine, overnight; inhibition, % at 18.8 µM; 72% of 1,800 active;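 active = mean inhibition of the reporter signal across four replicates at the single tested dose of 50% or more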
Numbers without * were called inactive; ? = inconclusive; . = not tested or not shown.

SMILES	TROY NFkB inh	HIF-2a inh	Peg3 promoter	MITF TRPM1 inh	LMP1 NFkB inh	TWEAK Fn14 block	HIF-2a inh conf	HIF-1a cs	others
CC(=O)c1ccc(NC(=O)c2cnn3ccccc23)cc1	17.0	75.3*	25.0	.	35.0	70.7*	86.3*	47.4
COc1nn(-c2ccccc2)c(=O)c(Cl)c1Cl	73.9*	92.7*	104.8*	84.3*	1.2	99.3*	64.7*	106.1*
CC(C)Cc1nc2oc3c(Cl)ncnc3c2c2c1CCCC2	73.2*	75.1*	113.1*	3.2	10.7	9.0	45.1*	99.6*
CN(C)c1ccc(C(=S)NCc2ccco2)cc1	-27.0	52.0*	37.8	15.2	-5.4	62.7*	-13.3	-47.0
CCCCNC(=O)C1(C)CCN1C(=O)c1ccc2ccccc2n1 (stereo not drawn)	-13.4	5.4	1.2	.	.	13.9	.	.
COCCn1c(C)cc(C(=O)COC(=O)/C=C/c2c(C)nn(C3CCS(=O)(=O)C3)c2Cl)c1C (stereo not drawn)	6.2	-35.0	-14.1	4.3	5.9	12.0	.	.
O=C(N/N=C/c1cccs1)C(=O)Nc1cccc(Cl)c1	-51.5	-105.3	-70.8	-9.2	-6.2	-2.0	.	.
Cc1cccc(N2CCN(C(=S)Nc3ccc4nc(N5CCN(C)CC5)cc(C)c4c3)CC2)c1C	8.1	82.3*	104.0*	96.0*	82.4*	-83.8	-3.4	105.2*
O=C1NC[C@H](Cc2ccccc2)N(C[C@H]2CCCN2C[C@H](Cc2ccccc2)N2C[C@H](Cc3ccccc3)N(CC3CCCCCC3)C(=O)C2=O)C1=O	46.1	80.4*	53.7*	1.8	6.2	31.3	1.9	105.5*
CC(C)(C)OC(=O)N1Cc2ccccc2C[C@H]1C(=O)NCC(=O)Nc1ccc2c(c1)OCCO2	82.3*	47.1*	39.8	-5.5	44.0*	96.2*	58.0*	80.7*
COc1ccc(-c2noc(-c3ccccc3-c3ccccc3)n2)cc1	-21.2	-43.7	-9.2	-12.3	6.8	2.3	.	.
COC(=O)C1=C(C)N(c2cc(C)cc(C)c2)/C(=C/c2ccc(O)cc2)C1=O	12.7	43.7*	33.1	0.5	51.6*	57.9*	24.1	60.8*
COc1ccc(-c2nc3ccccc3nc2-c2ccccc2)cc1	1.2	14.5	16.1	9.8	5.2	-2.2	.	.
CCCC(=O)N1CCC1(C)C(=O)Nc1cccc(OC(C)C)c1 (stereo not drawn)	-7.8	9.3	2.3	.	.	12.4	.	.
CC(C)N(c1ccccc1)c1ccc(NC(=O)CCl)cc1	1.3	82.1*	90.9*	49.6	-33.5	62.2*	62.0*	99.8*	Mdm2-MdmX confirm=102.2*
COC(=O)c1cc(=O)n(Cc2ccco2)c(=Nc2ccc(F)c(Cl)c2)s1	10.5	67.4*	102.2*	-1.4	-13.0	41.3	62.3*	105.3*
Cc1ccc(S(=O)(=O)c2c(N)n(NC(=O)c3ccccc3C)c3nc4ccccc4nc23)cc1	-39.4	10.8	19.6	-5.1	6.8	14.3	.	.
CC1(C(=O)NS(=O)(=O)c2ccccc2Cl)CCN1C(=O)CCc1ccccc1 (stereo not drawn)	7.4	6.3	0.8	.	.	18.0	.	.
O=C(c1ccc(S(=O)(=O)c2cccc(Cl)c2)c([N+](=O)[O-])c1)N1CCN(c2ccccn2)CC1	57.9*	40.2*	52.6*	44.5	19.5	90.0*	25.1	85.0*	Mdm2-MdmX confirm=95.7*
Oc1cccc(/C=N/NC(=S)Nc2cccnc2)c1O	-50.5	-51.7	-8.1	5.6	3.5	2.6	.	.
C=C1C(=O)OC2C1CCC(C)=C1C(=O)C3OC3(C)C12 (stereo not drawn)	40.8	91.6*	106.5*	105.2*	25.5	95.0*	97.1*	101.3*
O=C(CCn1c(=O)oc2ccc(Cl)cc21)NCCCN1CCOCC1	0.6	9.7	4.5	-1.3	-4.2	0.8	.	.
Cc1cccc(S(=O)C(c2ccccc2)c2ccccc2)c1 (stereo not drawn)	1.3	12.6	29.0	3.0	3.5	9.6	.	.
CC(C)(C)N(Cc1ccccc1)C(=O)COC(=O)c1ccccc1SCC(=O)N1CCCC1	-15.2	12.1	17.7	17.7	9.3	8.5	.	.
N#Cc1ccccc1Cn1cc(/C=C/[N+](=O)[O-])c2ccccc21	24.2	95.8*	106.3*	91.0*	24.4	50.0	97.5*	105.4*
SMILES	TROY NFkB inh	HIF-2a inh	Peg3 promoter	MITF TRPM1 inh	LMP1 NFkB inh	TWEAK Fn14 block	HIF-2a inh conf	HIF-1a cs	others
COCCN(C(=O)c1sc2ccccc2c1Cl)c1c(N)n(CC(C)C)c(=O)[nH]c1=O	0.3	9.0	14.5	-6.7	-1.8	-13.7	.	.
Cc1ccc2cc(/C=N/NC(=O)c3ccc(F)cc3)c(Cl)nc2c1	-4.0	0.4	2.2	-0.9	0.5	-4.1	.	.
COc1ccc(-c2cc3nc(-c4ccccc4)cc(N4CCC(O)CC4)n3n2)cc1	1.4	-2.5	46.4	7.3	-0.5	39.6	.	.
Cc1ccc(C2=NN(C(=O)CSc3nnnn3C)C(c3ccco3)C2)cc1 (stereo not drawn)	-17.7	-27.8	-5.4	8.2	5.1	6.6	.	.
CCOC(=O)c1c(NC(C)=O)sc2c(OCCN(CC)CC)c(Br)ccc12	-25.8	-2.0	27.1	-23.5	-17.9	-43.4	.	.
CCCNC(=O)C1(C)CCN(Cc2cc(-c3ccccc3)on2)C1 (stereo not drawn)	-6.8	-28.5	-20.8	.	.	21.6	.	.
O=c1[nH]c2ccccc2c2nc(-c3cccc(S(=O)(=O)N4CCCC4)c3)nn12	-7.5	-3.3	6.1	-9.4	4.5	-8.1	.	.
Cc1cc2c(=O)oc(-c3ccccc3Br)nc2s1	1.7	6.6	6.5	6.8	9.7	9.7	.	.
O=C(N/N=C/c1ccc[nH]1)c1ccc(COc2cccc3cccnc23)cc1	48.5	24.9	89.2*	46.1	47.3*	84.5*	.	.	Mdm2-MdmX confirm=97.0*
C(=C\c1ccccc1)/CN1CCN(C(CCc2ccccc2)c2nnnn2-c2ccc3c(c2)OCCO3)CC1 (stereo not drawn)	14.9	-6.8	12.2	.	.	19.6	.	.
COc1ccc(CCNC(=O)c2cc3cc(Cl)ccc3nc2N)cc1OC	18.0	15.7	.	.	.	27.7	.	.
CC(C)[C@H](NC(=O)OC(C)(C)C)c1nnc(S(=O)(=O)Cc2c(F)cccc2Cl)o1	41.3	40.5*	104.5*	99.1*	30.4	42.2	33.9	7.7
